Assay outcomes (PubChem BioAssay)
FMDV inh: antivirals against foot and mouth disease virus; FMDV antiviral cell-based qHTS; Potency, µM (titrated, usually from 57.9 µM), usual class: inhibitors; 1.2% of 410,000 active; AID 1159524; calls by dose curve; tested in HEK293T cells; also: read-out not given here; nearly all actives have a fitted effect of over 45% in size
Tb PYK inh: blocks Trypanosoma brucei pyruvate kinase; Q57TT1; TbPYK enzyme, Kinase-Glo Plus ATP luminescence, 45 min; Potency, µM (top dose mostly 76.8 µM), hits mostly inhibitors; 0.12% of 410,000 active; AID 624173; also: nearly all actives have a fitted effect of over 50% in size
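T. brucei PYK with substrate was exposed to pin-transferred compounds across a concentration series, then started with 130 uM ADP (final). After 45 min at room temperature, Kinase-Glo Plus luminescence was read, normalized and curve-fitted.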
FBPA Giardia inh: Giardia lamblia aldolase inhibition. A8B2U2. purified Giardia FBPA. Potency, µM (titrated, usually from 59.6 µM), hits mostly inhibitors. 0.71% of 290,000 active; also: nearly all actives have a fitted effect of over 55% in size
Target sequence (A8B2U2 whole entry, looked up): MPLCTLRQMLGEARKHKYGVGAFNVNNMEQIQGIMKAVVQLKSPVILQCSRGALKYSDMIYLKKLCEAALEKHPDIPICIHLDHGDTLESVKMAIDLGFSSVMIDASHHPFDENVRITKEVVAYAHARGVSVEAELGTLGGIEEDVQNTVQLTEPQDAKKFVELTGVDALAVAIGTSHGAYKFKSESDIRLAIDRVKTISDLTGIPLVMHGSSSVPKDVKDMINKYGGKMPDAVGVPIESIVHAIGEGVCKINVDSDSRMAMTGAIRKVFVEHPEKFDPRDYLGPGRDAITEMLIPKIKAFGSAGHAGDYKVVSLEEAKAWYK
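40 nM FBPA preincubated 10 min at RT with compound (up to 57.5 uM final), then substrate plus GAPDH/TPI/NAD/arsenate coupling and diaphorase/resazurin added. Fluorescence read after 20 min at RT, 525/598 nm.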
Sm TGR block: S. mansoni TGR enzyme inhibition | Q962Y6 | purified TGR, DTNB reduction, TNB absorbance 405 nm | Potency, µM (top dose mostly 114 µM), most hits filed as inhibitors | 3% of 360,000 active; also: nearly all actives have a fitted effect of over 60% in size
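Kinetic colorimetric format: TGR-catalysed, NADPH-driven DTNB reduction monitored via TNB absorbance. Enzyme dispensed at 20 nM; compound exposure 15 min at room temperature before reaction start.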
RE007 growth inh: less growth of the S. pombe RE007 Vpr strain; Potency, µM (series often up to 92.2 µM), actives largely listed as inhibitors; 0.21% of 360,000 active; S. pombe RE007 Vpr strain, BacTiter-Glo ATP luminescence, 24 h; active = well fitted falling curve with a large enough effect; inconclusive = small, poorly fitted or top-dose-only effect; inactive = no such curve, though single readings can be large or run the other way; also: nearly all actives have a fitted effect of over 50% in size
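Fission yeast strain RE007, carrying one chromosomally integrated HIV-1 vpr copy, was seeded at OD 0.01 in PMG+AL medium with 23 nL pinned compound. After 24 h at 30 °C and 99% humidity, viability was read by BacTiter-Glo luminescence.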
HCMV antiviral: blocks human cytomegalovirus replication; 4.5% of 410,000 active; HFF cells, HCMV-luciferase reporter, 72 h; stronger effect = lower value; activity change, negative = inhibition, % at 57.5 µM; in the data active = activity change below about -60%; inconclusive = no clear call, values can overlap the other calls; inactive = above about -39%
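Inhibition of viral replication was scored as loss of reporter luminescence in HFFs infected with HCMV-luciferase (MOI 1 PFU/cell) for 72 h; compounds tested at 2 doses, normalized to buffer and Salinomycin controls.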
Numbers stand for hits; [ ] = remark or other dose. Most compounds without a hit are left out; they make up all but 7.7% or so of the library. Unless noted, calls follow the shape of the dose curve; as a rule, active = well fitted curve in the direction sought with a large enough effect; inconclusive = small, poorly fitted or top-dose-only effect, or another doubt; inactive = no such curve, though single readings can be large; an effect the other way counts as inactive or inconclusive.

How did O=C(c1ccc(F)c(F)c1)N1CCOc2ccc(CN3CCN(Cc4ccccn4)CC3)cc2C1 do in these assays?
FMDV inh: inactive

What do the screens show for `Cc1ccc(NC(=O)C(=O)NCC(c2cccnc2)N2CCN(Cc3ccccc3)CC2)cc1C` (stereo not given)?
FMDV inh: inactive; Tb PYK inh: inactive; Sm TGR block: inactive; HCMV antiviral: inactive

How did COc1ccccc1NC1=C(Cl)C(=O)OC1OC(=O)c1ccco1 (stereo not given) do in these assays?
FMDV inh: inactive; Tb PYK inh: inactive; FBPA Giardia inh: inactive; Sm TGR block: inconclusive; RE007 growth inh: inactive; HCMV antiviral: inactive

Results for Clc1ccc(C(c2ccc(Cl)cc2)C(Cl)(Cl)Cl)cc1 ?
FMDV inh: 3.5µM; Tb PYK inh: inactive; FBPA Giardia inh: inactive

What do the screens show for `COc1cccc(NC(=O)N(C)C[C@H]2Oc3cc(C#Cc4ccncc4)ccc3S(=O)(=O)N([C@H](C)CO)C[C@H]2C)c1`?
FMDV inh: inactive; Tb PYK inh: inactive; RE007 growth inh: inactive; HCMV antiviral: -109

What do the screens show for `Cc1ccc(NC(=O)CSc2nc(-c3cccs3)nc3cc(=O)[nH]n23)cc1`?
FMDV inh: inactive; Tb PYK inh: inactive; Sm TGR block: inactive; HCMV antiviral: inactive

How did Cc1cccc(NC(=O)CCN2CCN(c3ccccc3F)CC2)c1 do in these assays?
FMDV inh: inactive; Tb PYK inh: inactive; Sm TGR block: inactive; HCMV antiviral: inactive

What do the screens show for `CCN(CC)CCNC(=O)C(=O)Nc1c2c(nn1-c1ccc(F)cc1)CSC2`?
FMDV inh: inactive; Tb PYK inh: inactive; Sm TGR block: inactive; HCMV antiviral: inactive

How did CCCc1cc(=O)[nH]c(SCC(=O)c2cc(C)n(CCOC)c2C)n1 do in these assays?
FMDV inh: inactive; Tb PYK inh: inactive; FBPA Giardia inh: inactive; Sm TGR block: inactive; RE007 growth inh: inactive; HCMV antiviral: inactive

Results for O=C(Nc1ccccc1C(=O)OCc1cc(=O)n2c3c(sc2n1)CCCC3)c1ccc(Cl)cc1 ?
FMDV inh: inactive; Tb PYK inh: inactive; Sm TGR block: inactive; HCMV antiviral: inconclusive

Results for CCCCCn1c(CCCNC(=O)c2cccc(C)c2)nc2ccccc21 ?
FMDV inh: inconclusive; Tb PYK inh: inactive; Sm TGR block: inactive; HCMV antiviral: -85.1

Results for N#CC1=C(N)C(C#N)(C#N)C(c2ccc[nH]2)C2CCCC=C12 (stereo not given) ?
FMDV inh: inactive; Tb PYK inh: inconclusive; FBPA Giardia inh: inconclusive; Sm TGR block: 15.8µM; RE007 growth inh: inactive; HCMV antiviral: inactive

What do the screens show for `COc1cc(NC(=O)Cn2c(=O)n(Cc3ccccc3Cl)c(=O)c3cc(OC)c(OC)cc32)cc(OC)c1`?
FMDV inh: inactive; Tb PYK inh: inactive; Sm TGR block: inactive; HCMV antiviral: inactive

What do the screens show for `Cc1oc2c(c1C(=O)Nc1ccc(Cl)cc1F)C1=NCCN1C=N2`?
FMDV inh: inactive; Tb PYK inh: inactive; Sm TGR block: inactive; HCMV antiviral: inactive

Results for O=C(Nc1cc(Br)c(O)c(Br)c1)c1cccc(NC(=O)c2ccco2)c1 ?
FMDV inh: inactive; Tb PYK inh: inactive; FBPA Giardia inh: inactive; Sm TGR block: inconclusive; RE007 growth inh: inactive; HCMV antiviral: inactive

How did Cc1ccc(N2C(=O)CC(N3CCN(c4ccc(F)cc4)CC3)C2=O)c(C)c1 (stereo not given) do in these assays?
FMDV inh: inactive; Tb PYK inh: inactive; FBPA Giardia inh: inactive; Sm TGR block: inactive; RE007 growth inh: inactive; HCMV antiviral: inactive

What do the screens show for `COc1ccc(C(=O)NNc2ncnc3c2cnn3-c2ccc(C)c(Cl)c2)cc1`?
FMDV inh: inactive; Tb PYK inh: inactive; Sm TGR block: inactive; HCMV antiviral: inactive

Results for Cc1cc(N2CCNCC2)nc2ccccc12 ?
FMDV inh: inactive; Tb PYK inh: inactive; FBPA Giardia inh: inactive; Sm TGR block: 22µM; RE007 growth inh: inconclusive; HCMV antiviral: inactive

What do the screens show for `Cn1nnc(NC(=O)/C=C/c2ccco2)n1`?
FMDV inh: inactive; Tb PYK inh: inactive; FBPA Giardia inh: inactive; Sm TGR block: 8.9µM; RE007 growth inh: inactive; HCMV antiviral: inactive

Results for CN1CCc2c(sc(NC(=O)c3ccco3)c2C(N)=O)C1 ?
FMDV inh: inactive; Tb PYK inh: inactive; FBPA Giardia inh: inactive; Sm TGR block: inactive; RE007 growth inh: inactive; HCMV antiviral: inactive

What do the screens show for `CCOc1ccc(C(=O)NCC(=O)OCc2c(F)cccc2Cl)cc1`?
FMDV inh: inactive; Tb PYK inh: inactive; FBPA Giardia inh: inactive; Sm TGR block: inactive; RE007 growth inh: inactive; HCMV antiviral: -67

How did CCOc1cccc(C(=O)Nc2cccc(NC(=O)c3ccco3)c2)c1 do in these assays?
FMDV inh: inactive; Tb PYK inh: inactive; FBPA Giardia inh: inactive; Sm TGR block: inactive; RE007 growth inh: inactive; HCMV antiviral: -62

How did CCOC(=O)CCc1c(C)nc2cc(-c3cc(OC)cc(OC)c3)[nH]n2c1=O do in these assays?
FMDV inh: inactive; Tb PYK inh: inactive; Sm TGR block: inactive; HCMV antiviral: inactive

How did Cc1ccc(C(=O)N/C(=C\c2ccc(-c3ccccc3[N+](=O)[O-])o2)C(=O)NCCCN2CCOCC2)cc1 do in these assays?
FMDV inh: inactive; Tb PYK inh: inactive; Sm TGR block: 35.5µM; RE007 growth inh: inactive; HCMV antiviral: inactive

How did O=C(NCc1ccccn1)Nc1cc(Cl)cc(Cl)c1 do in these assays?
FMDV inh: inactive; Tb PYK inh: inactive; FBPA Giardia inh: inactive; Sm TGR block: inactive; RE007 growth inh: inactive; HCMV antiviral: inactive

What do the screens show for `Cc1ccccc1N1CCN(C2CCCN(C(=O)c3cn4cccc(C)c4n3)C2)CC1` (stereo not given)?
FMDV inh: 44.7µM; Tb PYK inh: inactive; FBPA Giardia inh: inactive; Sm TGR block: inactive; RE007 growth inh: inactive; HCMV antiviral: inactive

Results for Cc1ccc(CN2C(=O)c3ccccc3Sc3ccc(C(=O)NCc4ccco4)cc32)cc1 ?
FMDV inh: inactive; Tb PYK inh: inactive; Sm TGR block: inactive; HCMV antiviral: -66

What do the screens show for `O=C(C1CCCCC1)N(Cc1cccnc1)c1nc2c(F)cccc2s1`?
FMDV inh: inactive; Tb PYK inh: inactive[15.4 µM]; Sm TGR block: inactive; HCMV antiviral: inactive

What do the screens show for `O=C(O)C1=C[C@H](c2ccc(C(F)(F)F)cc2)C[C@H](OCc2ccc(CO)cc2)O1`?
FMDV inh: inactive; Tb PYK inh: inactive; FBPA Giardia inh: inactive; Sm TGR block: 50µM; RE007 growth inh: inactive; HCMV antiviral: inactive
